PLK1 PBD block = blocks phosphopeptide binding to human PLK1 polo-box domain; P53350; Plk1 PBD binding of FITC phosphopeptide, fluorescence polarization; Potency, µM, actives largely listed as inhibitors; 2.8% of 360,000 active; AID 720504; also: series mostly up to about 57 µM; nearly all actives have a fitted effect of over 65% in size
RORgamma inh = blocks mouse ROR gamma transcriptional activity | Potency, µM (doses to about 53.6 µM), hits mostly inhibitors | 5.4% of 310,000 active | Drosophila S2 Gal4-RORgamma UAS-luciferase reporter, 20 h; also: nearly all actives have a fitted effect of over 60% in size
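Luciferase reporter read in Schneider cells carrying Gal4-RORγ (mouse) and UAS-Photinus luciferase; cells given compound 1 h before 700 uM copper sulfate induction, then incubated 20 h at ambient temperature.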
Sfp PPTase inh = inhibitors of Bacillus subtilis Sfp phosphopantetheinyl transferase; Q9F4F7; Biochemical Sfp PPTase activity, qHTS; Potency, µM, usual class: inhibitors; 3.5% of 310,000 active;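 also: the enzyme is Sfp with the accession as filed and its product quenches rhodamine fluorescence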
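With Hepes-Na pH 7.6 buffer containing 10 mM MgCl2, Sfp (15 nM) modified BHQ-2-YbbR (12.5 uM) using rhodamine-CoA (5 uM). Two reads 30 minutes apart at 525/598 nm yielded each well's rate.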
Gal4-VP16 FLuc = inhibits Gal4-VP16 luciferase reporter, ROR gamma counter-screen. Potency, µM (titrated, usually from 53.6 µM), usual class: inhibitors. Drosophila S2 Gal4-VP16 UAS-luciferase, luminescence, 20 h. 3.5% of 310,000 active;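 also: Gal4-VP16 expression switched on by copper sulfate through the metallothionein promoter; nearly all actives have a fitted effect of over 50% in size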
ALDH1A1 block = blocks purified human ALDH1A1 activity | P00352 | Purified ALDH1A1, NADH fluorescence, propionaldehyde substrate | Potency, µM (titrated, usually from 75.3 µM), usual class: inhibitors | 7.3% of 220,000 active; active = well fitted inhibition curve with a large enough effect, not every such curve was filed as active; inconclusive = small, poorly fitted or top-dose-only effect, or another doubt; inactive = no such curve, though single readings can be large or run the other way
Target sequence (P00352 whole entry, looked up): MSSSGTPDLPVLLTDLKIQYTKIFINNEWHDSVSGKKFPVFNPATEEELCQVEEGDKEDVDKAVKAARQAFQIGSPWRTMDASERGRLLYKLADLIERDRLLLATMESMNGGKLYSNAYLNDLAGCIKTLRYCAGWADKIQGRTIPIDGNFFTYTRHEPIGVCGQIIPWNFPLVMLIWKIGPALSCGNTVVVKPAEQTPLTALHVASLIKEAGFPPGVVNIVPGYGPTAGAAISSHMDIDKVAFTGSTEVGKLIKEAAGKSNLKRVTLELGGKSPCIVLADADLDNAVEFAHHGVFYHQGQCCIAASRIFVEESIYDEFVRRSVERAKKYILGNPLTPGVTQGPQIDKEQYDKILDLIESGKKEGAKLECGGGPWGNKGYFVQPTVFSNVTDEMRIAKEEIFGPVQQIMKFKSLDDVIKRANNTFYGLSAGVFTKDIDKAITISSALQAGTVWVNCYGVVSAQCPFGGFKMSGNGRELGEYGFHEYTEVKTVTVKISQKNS
Each line names hits and unclear results; the compound was inactive in the other large screens. Rows were chosen to be rich in hits. Some 12% of all compounds tested hit in one or more screens of this group. Unless noted, calls follow the shape of the dose curve; as a rule, active = well fitted curve in the direction sought with a large enough effect; inconclusive = small, poorly fitted or top-dose-only effect, or another doubt; inactive = no such curve, though single readings can be large; an effect the other way counts as inactive or inconclusive.

CCOc1ccc(N2CC(C(=O)OCC(=O)c3ccc(OC)cc3)CC2=O)cc1 (stereo not given)	PLK1 PBD block 29.9µM (no result: ALDH1A1 block)
COc1cccc(-c2ccc3ncnc(Nc4ccccc4)c3c2)c1	none (no result: PLK1 PBD block)
CCCc1nn(C)c2c(=O)[nH]c(-c3ccccc3OCC)nc12	ALDH1A1 block inconclusive
Cc1cc(Nc2ccccc2)nc(-c2ccccc2O)n1	none
C=CCNC(=O)CCCOc1cc(C)ccc1C	PLK1 PBD block 27µM
N#CC1=C(N)Oc2cc(O)ccc2C1c1ccc(Br)s1 (stereo not given)	PLK1 PBD block 29.9µM, RORgamma inh inconclusive (no result: ALDH1A1 block)
C#CCN(Cc1ccco1)C(=O)c1cc(COc2ccc(F)cc2Cl)on1	Sfp PPTase inh 13µM, ALDH1A1 block inconclusive
Cc1c(CCOC(=O)C23CC4(C)CC(C)(CC(C)(C4)C2)C3)sc[n+]1CC(=O)c1ccccc1	Sfp PPTase inh inconclusive
c1ccc(-c2cc3c(ccc4nonc43)nn2)cc1	ALDH1A1 block inconclusive
COc1ccc(/C=C/c2ccccc2)cc1C1C2C=CCCC2(C)C(=O)N1Cc1ccccc1 (stereo not given)	Sfp PPTase inh inconclusive (no result: PLK1 PBD block, ALDH1A1 block)
O=C1C=C[C@@H](O)[C@H]2[C@@H]3C(=O)N(C4CCCCC4)C(=O)[C@@H]3CC[C@H]12	ALDH1A1 block inconclusive (no result: PLK1 PBD block)
CNC(=S)NNS(=O)(=O)c1ccc(OC)cc1OC	Sfp PPTase inh 25µM
C[C@H]1Cc2c(COc3ccccc3)nc3c(c2CO1)CN(C(=O)C1CC1)CC3	none (no result: PLK1 PBD block, RORgamma inh, Gal4-VP16 FLuc)
O=C1COc2ccc(-c3csc(NCCc4ccccc4)n3)cc2N1	ALDH1A1 block inconclusive
N/C(=N/OS(=O)(=O)c1ccc([N+](=O)[O-])cc1)c1ccncc1	ALDH1A1 block 32µM
CC(C)N(Cc1ccccc1)S(=O)(=O)c1n[nH]c(C(C)(C)C)n1	none (no result: PLK1 PBD block, RORgamma inh, Sfp PPTase inh, Gal4-VP16 FLuc)
O=C(Nc1ccc(N2CCOCC2)cc1N1CCOCC1)c1ccc(Br)cc1	none (no result: ALDH1A1 block)
Cc1cccc(-c2[nH]c(C(C)(C)C)nc2-c2ccc3c(c2)OCO3)n1	RORgamma inh 1.8µM, Gal4-VP16 FLuc 7.1µM (no result: PLK1 PBD block, ALDH1A1 block)
CCCC(=O)NCCCCNC(=O)CCC	none
Cc1c(CCO)c(=O)n(-c2ccccc2)n1S(=O)(=O)c1c(Cl)cc(Cl)cc1Cl	PLK1 PBD block inconclusive, Sfp PPTase inh 71µM
CCOCCn1c(N2CCCC2)nc2c1c(=O)[nH]c(=O)n2C	Sfp PPTase inh 39.8µM (no result: ALDH1A1 block)
CCn1ccc(C(=O)NC2C(=O)N3C(C(=O)O)=C(C)CSC23)n1 (stereo not given)	PLK1 PBD block inconclusive, Sfp PPTase inh 32µM
O=C(CN1CCN(CC(=O)c2ccc(F)cc2)CC1)Nc1ccccc1Cl	ALDH1A1 block 2.2µM
CCn1c(Oc2ccc(F)cc2)nc2c1c(=O)n(C)c(=O)n2C	none
NC(=O)c1cccc(-c2cnc(N)c(C(=O)c3cccnc3)n2)c1	none (no result: RORgamma inh, Sfp PPTase inh, Gal4-VP16 FLuc, ALDH1A1 block)
Cc1ccc(C(=O)N2CCN(Cc3ccc4c(c3)OCO4)CC2)o1	none
CCCCCCCCCCCCC/C=C/[C@@H](O)[C@H](COP(=O)([O-])OCC[N+](C)(C)C)NC(=O)CCCCCCCCCCCCCCCCC	none (no result: PLK1 PBD block)
O=C(O)[C@@H]1[C@@H]2O[C@H]([C@@H](Br)[C@H]2Br)[C@H]1C(=O)O	none (no result: PLK1 PBD block, RORgamma inh, Sfp PPTase inh, Gal4-VP16 FLuc)
O=c1c(-c2cccs2)nc2cnc(N3CCOCC3)nc2n1-c1ccccc1	ALDH1A1 block inconclusive (no result: PLK1 PBD block)
CNc1cc(C)nc(-n2nc(C)cc2C)n1	RORgamma inh 0.63µM, Gal4-VP16 FLuc 2.5µM
Cc1ccccc1CNC(=O)c1ccc2nc([C@@H]3O[C@H](CO)[C@H](O)[C@H](O)[C@H]3O)[nH]c2c1	none (no result: RORgamma inh, Sfp PPTase inh, Gal4-VP16 FLuc, ALDH1A1 block)
Cc1cccc(C)c1NC(=S)Nc1ccc(Cl)c(Cl)c1	RORgamma inh 6.31µM, Gal4-VP16 FLuc inconclusive, ALDH1A1 block 22.4µM
CC(C)CCNC(=O)C(c1ccc(O)cc1)N(C(=O)C1COc2ccccc2O1)c1cccc(O)c1 (stereo not given)	PLK1 PBD block 19µM
COc1cccc([C@@H]2Oc3ccc(Br)cc3[C@H](O)[C@H]2O)c1	none (no result: PLK1 PBD block)
CC(O)CNCCNCc1c(OCc2ccccc2)ccc2ccccc12 (stereo not given)	RORgamma inh inconclusive, Sfp PPTase inh inconclusive, Gal4-VP16 FLuc 22µM, ALDH1A1 block 28µM
CCOC(=O)C1=NO[C@@]2(C=C(Br)C3(OCCCO3)[C@H]3O[C@H]32)C1	none (no result: PLK1 PBD block)
CCCNS(=O)(=O)c1ccc(CCC(=O)N2CCCCC2)cc1	PLK1 PBD block 24µM
O=C(CSc1ccccc1)NC1=NCCS1	none (no result: ALDH1A1 block)
COc1ccc(CNC(=O)[C@H](C)NC(=O)C2CC(=O)N(c3ccc(OC)cc3)C2)cc1 (stereo not given in full)	PLK1 PBD block 26.7µM (no result: ALDH1A1 block)
Cc1cccnc1NC(=O)c1ccco1	none (no result: RORgamma inh, Sfp PPTase inh, Gal4-VP16 FLuc, ALDH1A1 block)
COc1cc2c(cc1OC)C(/C=C/c1ccc(OC)c(OC)c1OC)=NCC2	Sfp PPTase inh inconclusive, Gal4-VP16 FLuc inconclusive (no result: PLK1 PBD block)
O=C(N/N=C/c1cccn1-c1ccc(O)cc1)c1cccc2ccccc12	RORgamma inh 17.8µM, Gal4-VP16 FLuc 15.8µM (no result: ALDH1A1 block)
O=C(NNc1ncnc2ccccc12)c1cccc(Cl)c1	RORgamma inh 7.1µM (no result: ALDH1A1 block)
CC1CCc2c(sc(NC(=O)CCc3nc4ccccc4c(=O)[nH]3)c2C#N)C1 (stereo not given)	none (no result: RORgamma inh, Sfp PPTase inh, Gal4-VP16 FLuc, ALDH1A1 block)
CCc1cc(-c2n[nH]c(C)c2Oc2ccc(C(C)C)cc2)c(O)cc1O	RORgamma inh 7.1µM, Gal4-VP16 FLuc inconclusive, ALDH1A1 block inconclusive
O=C(/C=C/c1ccccc1)CCN1CCOCC1	PLK1 PBD block 21µM (no result: RORgamma inh, Sfp PPTase inh, Gal4-VP16 FLuc, ALDH1A1 block)
CC1(C(=O)NS(=O)(=O)c2ccc(Br)cc2)CCN1C(=O)Cc1ccsc1 (stereo not given)	none (no result: RORgamma inh, Sfp PPTase inh, Gal4-VP16 FLuc, ALDH1A1 block)
COc1ccc(C(=O)CSc2nnc(CC(=O)Nc3ccccc3OC)n2C)cc1	none
COC(=O)[C@]12CCCCC=C1N(Cc1ccco1)C(=O)[C@H](CC(=O)NCCCN1CCCC1=O)C2	none (no result: RORgamma inh, Sfp PPTase inh, Gal4-VP16 FLuc, ALDH1A1 block)
CCNC(=S)NNC(=O)c1cc(CC(C)C)nc2ccccc12	RORgamma inh 0.4µM, Gal4-VP16 FLuc inconclusive
O=C(NC(=S)NNC(=O)c1ccccc1O)c1ccco1	Gal4-VP16 FLuc 3.5µM, ALDH1A1 block inconclusive
O=C(CCCN1C(=O)NC2(CCCC2)C1=O)NCc1ccccc1	none (no result: RORgamma inh, Sfp PPTase inh, Gal4-VP16 FLuc, ALDH1A1 block)
CC1(C)SC(=S)N(/N=C/c2ccccc2O)C1N(O)C(=O)Nc1ccccc1 (stereo not given)	RORgamma inh 17.8µM, Gal4-VP16 FLuc inconclusive (no result: ALDH1A1 block)

Compound activity from PubChem BioAssay.
